# Assay outcomes as filed in PubChem.
# Hits are enriched below; roughly 19% of the tested compounds scored in any of these assays.
# KB-3-1 cytotox – qHTS assay for MDR1-selective chemotherapeutics: Primary screen using the parental adenocarcinoma cell KB-3-1; KB-3-1 viability, CellTiter-Glo ATP luminescence, 72 h; Potency, µM (series often up to 46.1 µM), most hits filed as cytotoxic; hit rate 1.4% among 400,000; further: nearly all actives have a fitted effect of over 60% in size
#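 Here the drug-naive KB-3-1 line serves as comparator for MDR sub-line selectivity; cells received compound titrations, 72 h at 37 °C, then CellTiter-Glo readout.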
# HT1080-NT tox – qHTS for induction of synthetic lethality in tumor cells producing 2HG: qHTS for the HT-1080-NT fibrosarcoma cell line; HT-1080-NT fibrosarcoma viability, CellTiter-Glo ATP luminescence, 48 h; Potency, µM (highest dose often 46.1 µM), inactives show at the top dose activity, negative = less viability, most hits filed as cytotoxic; hit rate 1.6% among 360,000; AID 686970, 2013;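 further: NT is the 2HG producing partner of a matched IDH1 knockdown line; 0% = DMSO-treated cells and -100% = media-only wells without cells; nearly all actives have a fitted effect of over 55% in size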
#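 HT-1080-NT; 750 cells/well; 5% FBS RPMI; 48 h compound, 37 degrees C; CellTiter-Glo luminescence; curve fitting and curve-class assignment.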
# TDP1 cell noCPT – qHTS for Inhibitors of human tyrosyl-DNA phosphodiesterase 1 (TDP1): qHTS in cells in absence of CPT | DT40 Tdp1-/- hTDP1 cells, no CPT, ATP luminescence, 48 h | Potency, µM (highest dose often 46.2 µM), inactives show at the highest dose activity change, negative = growth inhibition, actives largely listed as inhibitors | hit rate 15% among 420,000 | AID 686978, 2013; further: nearly all actives have a fitted effect of over 55% in size
#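 Growth of hTDP1-complemented DT40 Tdp1-knockout cells is measured by ATP luminescence after at least 48 hr compound exposure at 37 °C, with DMSO substituting for the 20 nM CPT used in the parallel screen.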
# HT1080 IDH1KD tx – qHTS for induction of synthetic lethality in tumor cells producing 2HG: qHTS for the HT-1080-IDH1KD cell line; HT-1080 IDH1 knockdown viability, ATP luminescence, 48 h; Potency, µM (titrated, usually from 46.1 µM), for inactives: at the top dose activity, negative = toxicity, actives largely listed as cytotoxic; hit rate 2% among 360,000; AID 686971, 2013;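 further: 0% = DMSO wells and -100% = cell-free medium wells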
#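 Luminescent ATP read-out (CellTiter-Glo, 10 min at room temperature) after 48 h compound exposure at 37 °C gave viability of IDH1-knockdown HT-1080 cells. Activity was normalised to DMSO and cell-free wells, then fitted as concentration-response curves.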
# TDP1 cell CPT – qHTS for Inhibitors of human tyrosyl-DNA phosphodiesterase 1 (TDP1): qHTS in cells in presence of CPT. chicken DT40 Tdp1-/-;hTDP1 cells + 20 nM CPT, ATP luminescence, 48 h. Potency, µM (series often up to 46.2 µM), without a hit: at the highest dose activity change, negative = growth inhibition, usual class: inhibitors. hit rate 12% among 420,000. AID 686979, 2013; further: nearly all actives have a fitted effect of over 55% in size
#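 Cell growth measured by CellTiter-Glo luminescence after a minimum 48 h, 37 C compound exposure with 20 nM CPT in Tdp1-knockout DT40 cells stably expressing hTDP1, seeded 400/well; qHTS titration format.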
# KB-V1 MDR tox – qHTS assay for MDR1-selective chemotherapeutics: Primary screen using the drug-selected MDR subline cells KB-V1. Potency, µM (top dose mostly 46.1 µM), most hits filed as cytotoxic. AID 1347076, 2019. hit rate 3.4% among 400,000. KB-V1 MDR cells viability, CellTiter-Glo, 72 h; further: nearly all actives have a fitted effect of over 60% in size
#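 KB-V1 MDR subline cells in DMEM (phenol-red free, 10% FBS) exposed to compounds in qHTS concentration series for 72 h at 37 degrees C. Viability read by CellTiter-Glo luminescence; concentration-effect curves fitted after normalization and correction.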
# The depositor's hits bear a star; i = inactive; ? = inconclusive; · = not tested or not shown. The call rests on the fitted dose curve; in most records, active means well fitted curve in the direction sought with a large enough effect; inconclusive means small, poorly fitted or top-dose-only effect, or another doubt; inactive means no such curve, though single readings can be large; an effect the other way counts as inactive or inconclusive. Unless noted, on the % scale 0 is the no-effect control and ±100 the full control effect; potency means the concentration at half of the fitted maximal effect.
SMILES,KB-3-1 cytotox,HT1080-NT tox,TDP1 cell noCPT,HT1080 IDH1KD tx,TDP1 cell CPT,KB-V1 MDR tox
O=C(NC1CCCCCC1)c1cc2c(Cl)nc3ccccc3c2s1,i,·,-14%,·,0%,?
CNc1nc(-c2ccoc2)nc2ccccc12,·,·,0%,·,1%,·
Cc1cccc(C(=O)NCC(=O)N2CCN(c3ccccn3)CC2)c1,i,-1%,3%,0%,12%,21µM*
CC(C)[C@H](NC(=O)OCc1ccccc1)C(=O)OCC(=O)N1CCCCC1,i,1%,?,9%,4%,i
C/C(=N\NC(=O)c1ccc(N/N=C(\C)c2ccc(O)cc2)cc1)c1ccc(O)cc1,i,-29%,8.2µM*,?,21µM*,i
Cc1ccsc1C(=O)N(Cc1nnc(-c2ccccc2Cl)o1)C1CC1,i,12%,?,1%,?,?
Cc1ccccc1OCCc1c(C)[nH]c(=S)[nH]c1=O,1.5µM*,2.3µM*,0.82µM*,2.1µM*,1.5µM*,1.8µM*
CN(C)c1ccc(/C=C/C=N/Nc2nc(N3CCOCC3)nc(N3CCOCC3)n2)cc1,i,-8%,?,-3%,16µM*,i
COc1ccccc1C(=O)NNC(=O)c1cccc(C)c1,i,-2%,?,-15%,?,i
CN(C)c1ccc(CC(=O)N2CCCC(c3cc(C(=O)Nc4ccc(C(C)(C)C)cc4)no3)C2)cc1 (stereo unspecified),i,-17%,?,10µM*,?,i
Cc1cnc(N2CCC(C(N)=O)CC2)nc1-c1cccc(N(C)C)c1,i,·,·,·,·,i
CCN(CC)c1ccc(/C=C(/C#N)c2nc3ccc(C)cc3[nH]2)c(OC(C)C)c1,?,?,21µM*,-30%,15µM*,i
CCOC(=O)[C@@H]1[C@H]2COc3ccc(Br)cc3[C@H]2N2C(=O)N(c3ccc(Br)cc3)C(=O)[C@]12C,i,0%,?,-6%,?,i
Cc1ccc(Cl)cc1N1CCN(S(=O)(=O)c2ccc3c(c2)CC(C)N3C(=O)C2CCC2)CC1 (stereo unspecified),i,·,?,·,-26%,?
C=CC[C@H]1C=C[C@@H](C(C(=O)OC)C(=O)OC)CN1C(C)=O,i,2%,-24%,-2%,-19%,i
O=C(Cn1cnc2c(nnn2Cc2ccc(F)cc2)c1=O)N1CCCc2ccccc21,i,3%,?,1%,?,16µM*
COC(=O)c1sc(NC(=O)c2cnccn2)c(C(=O)OC)c1C,i,-12%,6%,-13%,-22%,i
CC(NC(=O)c1ccccc1)c1nnc(SCC(=O)NC2CCCC2)n1C (stereo unspecified),i,17%,18%,4%,0%,?
CCCOc1ccc(-c2nn(-c3ccccc3)cc2C2NC(=O)NC(C)=C2C(=O)OC(C)C)cc1 (stereo unspecified),i,·,?,·,?,?
CC[n+]1c(C)sc2c(C)cc(C)cc21,i,-4%,?,-7%,23µM*,?
CC(C)C[C@@H](CN1CCC[C@H]1CN1C(=O)C(=O)NC[C@@H]1Cc1ccccc1)N1C[C@H](Cc2ccccc2)N(CCc2ccccc2)C(=O)C1=O,i,?,?,?,23µM*,i
COc1cc(-c2nnc(COc3ccc4cc(Br)ccc4c3)o2)cc(OC)c1OC,i,2%,21µM*,0%,23µM*,i
COc1cccc(-c2nnc(SC(C(=O)c3c[nH]c4ccccc34)c3ccccc3)n2C)c1 (stereo unspecified),i,-24%,?,?,23µM*,?
Cc1cc(C)cc(NC(=O)CN2C(=O)CSc3ccc(S(=O)(=O)N(C)C)cc32)c1,i,·,16µM*,·,21µM*,i
CCCCN(CC)C(=O)C1CCCN(c2ncnc3onc(C)c23)C1 (stereo unspecified),i,·,21µM*,·,18µM*,i
SMILES,KB-3-1 cytotox,HT1080-NT tox,TDP1 cell noCPT,HT1080 IDH1KD tx,TDP1 cell CPT,KB-V1 MDR tox
NC(=O)c1ncn([C@@H]2O[C@H](CNCc3ccc(OCC(=O)Nc4ccccn4)cc3)[C@@H](O)[C@H]2O)n1,i,4%,-3%,0%,-12%,i
C=CCC[C@@H](Cc1ccc(F)cc1)C(=O)OC[C@H]1CCCN1C(=O)[C@@H](CC=C)CC(=O)N[C@H](CO)Cc1ccccc1,i,-23%,?,-11%,?,i
COc1ccc(C(=O)COC(=O)C2CCCN2C(=O)C23CC4CC(CC(C4)C2)C3)cc1 (stereo unspecified),i,16%,-24%,15%,23µM*,i
Cc1ccccc1OCCC(=O)Nc1ccc(N2CCOCC2)cc1N1CCOCC1,i,3%,0%,1%,-3%,i
COc1ccc(-c2nc3cnccn3c2Nc2ccc3c(c2)OCO3)cc1,?,-13%,?,-30%,?,?
CCn1cc(C(c2ccccc2)C(C(C)=O)[N+](=O)[O-])c2ccccc21 (stereo unspecified),i,?,?,-11%,?,?
O=C(NCC1CCN(c2ccc(S(=O)(=O)N3CCOCC3)cc2)CC1)Nc1ccccc1,i,-1%,23µM*,-3%,?,i
